Compounds with a hit are over-represented: about 3% of the library has one in this group of screens.
IEC-6 tox: kills IEC-6 intestinal cells in KLF5 counter-screen; IEC-6 cytotoxicity, luminescence viability; inhibition, % at 5 µM; hit rate 0.78% among 290,000;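 note: 0% = plate median of test compound wells and 100% = cytotoxic reference compound wells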
SKKanGAS inh: blocks kanamycin growth of S. pyogenes SKKanGAS strain; AID 1662; hit rate 1.3% among 300,000; BacTiter-Glo, 6 h; inhibition, % at 7.5 µM;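 active = mean replicate score, as percent of positive control median, at least 50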;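 note: strain carries kanamycin resistance gene driven by streptokinase promoter and grows in 40 µg/ml kanamycin; loss of luminescence reflects streptokinase promoter inhibition or plain growth inhibition; 0% = median of DMSO wells and 100% = positive control at its reference dose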
KLF5 inh: kruppel-like factor 5 inhibition; inhibition, % at 5 µM; AID 1700; hit rate 0.23% among 290,000; DLD-1 KLF5 promoter-luciferase reporter, luminescence;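 active = inhibition above a per-plate limit of that plate's mean compound inhibition plus 3 SD, cut at about 60% in these data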;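 note: 0% = DMSO wells and 100% = LY294002 at 200 µM; higher means less KLF5 promoter-driven luciferase light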
aSyn UTR inh: 5' untranslated region of α-synuclein, MLPCN primary screen. alpha-synuclein 5'UTR reporter, inhibitor activity. inhibition, % (tested at 7.5 µM). hit rate 0.82% among 300,000. AID 1813; in the data active = inhibition above about 60%;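 note: H4 neuroglioblastoma cells stably carrying SNCA 5'UTR luciferase fusion; 0% = DMSO wells and 100% = positive control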
CSC inhib: blocks cancer stem cells; cancer stem cell-like cells viability, luminescence; inhibition, % at 7.5 µM; hit rate 1.1% among 300,000; AID 2717; in the data active = inhibition above about 75%; tested in HMLE shEcad cells
IEC-6 tox confirm: IEC-6 cytotoxicity, confirmation assay | shares compounds with IEC-6 tox | IEC-6 rat intestinal epithelial viability, luminescence | inhibition, % at 5 µM | hit rate 63% among 1,900;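 note: 0% = vehicle and 100% = reference cytotoxic drug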
Active calls of the source: *; nt = no result given. Cut-off read from the data, not from the text of the source, unless noted: active = inhibition above about 22%; inactive = the rest.

SMILES	IEC-6 tox	SKKanGAS inh	KLF5 inh	aSyn UTR inh	CSC inhib	IEC-6 tox confirm
Cc1cccnc1NC(=O)CSc1ccc2c(c1)OCCO2	nt	nt	nt	nt	-10	nt
Cc1nc2c(sc3nc4c(cc32)COC(C)(C)C4)c(=O)n1CC(=O)NCc1ccco1	63*	-3	52	-69	51	38*
COc1ccc(OCCCC(=O)Nc2cccc(C(C)=O)c2)cc1	89*	0	-20	2	10	-10
CCN(CC(=O)Nc1c(F)cccc1F)C(=O)c1ccc2c(c1)S(=O)(=O)N=C1CCCCCN12	nt	-3	nt	1	1	nt
Cc1ccc(-c2cc(C(=O)N/N=C/c3c(C)nn(-c4ccccc4)c3C)n[nH]2)s1	68*	12	40	40	nt	56*
Cc1c(C(=O)OCC2CCCO2)[nH]c2c1C(=O)CC(c1ccco1)C2 (stereo not given)	38*	-4	-14	-46	3	47*
Nc1nc(NCCO)nc(NC2CCCCC2)c1[N+](=O)[O-]	-5	-2	11	57	-2	nt
Nn1cnnc1N/N=C/c1ccc(Cl)c([N+](=O)[O-])c1	52*	3	-21	-52	13	2
Cc1ccc(-c2nc3cnccn3c2Nc2c(C)cccc2C)o1	-1	1	-15	14	-1	nt
Cn1c(=O)c2cc(S(=O)(=O)Nc3ccc4c(c3)OCO4)ccc2n(C)c1=O	22*	-8	0	28	19	21
OCCN1CCN(c2cc(C(F)(F)F)nc3c(F)cccc23)CC1	2	2	0	19	5	nt
CC(C)CC(=O)Nc1nnc(SCC(=O)Nc2nccs2)s1	5	-1	-9	-9	-3	nt
COc1cccc(N2CC(O)=C(c3nc4ccccc4s3)C2=N)c1	79*	11	29	-21	51	57*
CC1=[N+](C)c2c(ccc3cccnc23)C1(C)C	26*	nt	-46	nt	nt	33*
CCOC(=O)c1c(CSC(=N)N)n(C)c2cc(Br)c(OC(C)=O)cc12	24*	1	-14	1	7	12
COc1ccc(NC(=O)c2nc(S(=O)(=O)Cc3cccc(C)c3)ncc2Cl)c(OC)c1	66*	3	24	82*	28	20
CCOc1cc(N2CCOCC2)c(OCC)cc1NC(=O)COC(=O)/C=C/c1ccc(OC(F)F)cc1	nt	-8	nt	-9	-4	nt
Cc1ccc(NC(=O)c2cc(S(=O)(=O)N3CCOCC3)cs2)cc1	97*	-3	-9	-20	-5	4
COc1ccc(NC(=O)Cn2ncc(Cl)c(Cl)c2=O)cc1S(=O)(=O)N1CCOCC1	41*	3	12	-32	51	7
CCOC(=O)N1CCN(C(=O)CSCc2ccccc2Cl)CC1	-5	4	-42	-61	-3	nt
Cc1ccc(-c2[nH]c3cc(C(=O)NCCCn4ccnc4)ccc3c(=O)c2O)cc1	nt	2	nt	-1	-4	nt
O=C(N/N=C/c1ccc(O)cc1O)c1ccc(CN2C(=O)c3cccc4cccc2c34)cc1	34*	11	45	62*	3	52*
COc1cc(OC)cc(C(=O)N/N=C(\C)CC(=O)Nc2ccccn2)c1	74*	3	29	-5	9	6
O=C(CCl)N=c1sccn1Cc1cccc2ccccc12	92*	0	-15	2	nt	17
Cc1ccccc1NC(=S)Nc1cccc2cnccc12	44*	8	6	23	13	-1
SMILES	IEC-6 tox	SKKanGAS inh	KLF5 inh	aSyn UTR inh	CSC inhib	IEC-6 tox confirm
COc1ccccc1CNC(=O)CCC(=O)N1Cc2cccc(OC)c2Oc2ncccc21	6	8	-11	8	-12	nt
C/C(=N\NC(=O)CN1CCN(Cc2ccc(C)cc2)CC1)c1ccncc1	-6	2	-23	20	7	nt
O=C(O)CC12CC3CC(C1)CC(n1ncc(NCc4ccco4)c(Cl)c1=O)(C3)C2	-2	5	13	15	-9	nt
C=CCNc1nnc(Cc2ccc(C(C)C)cc2)c(=O)[nH]1	23*	2	17	-32	48	14
CC1=C(C(=O)OCc2ccc3c(c2)OCO3)C(c2ccc(Cl)cc2)NC(=O)N1 (stereo not given)	82*	-11	54	41	nt	72*
CC1=C(C(=O)O)N2C(=O)C(NC(=O)c3nn(C)cc3Cl)C2SC1 (stereo not given)	-5	-3	-14	-9	-3	nt
